Results published in PubChem BioAssay.
Calls of active or inactive are those of the source. Unless noted, how the calls were made is not given here.

How the values were obtained:
[1] = tested on: Aerobactin synthetase IucA (Klebsiella pneumoniae hvKP1); test: Biochemical IucA enzyme inhibition primary screen of the Spectrum library (AID 1346200); conditions: malachite green pyrophosphate, A620, at 8 µM, stronger effect = lower value;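 further: 100% = wells without compound and 0% = wells lacking enzyme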
[2] = tested on: Aerobactin synthetase IucA (Klebsiella pneumoniae, hypervirulent); test: IucA enzyme inhibition, biochemical, LOPAC library, absorbance readout (AID 1346212); conditions: IucA enzyme assay, absorbance (OD) readout; stronger effect = lower value; concentration not given here;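 further: 100% = no compound wells and 0% = no enzyme wells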
[3] = sensitizers of A549 cells to miR-34 induction, primary screen, imaging, A549 dox-inducible miR-34, nuclei and caspase counts (AID 1347080;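 active means compounds whose cell count with miR-34 switched on is under 0.7 times the count with it off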); conditions: A549 miR-34 inducible, Hoechst nuclei count, 48 h

Compound: COc1cc2c(c(OC)c1OC)-c1ccc(OC)c(=O)cc1[C@@H](NC(C)=O)CC2
- activity remaining [1]: 115% (inactive)
- remaining activity [2]: 112% (inactive)

Compound: CCCCNC(=O)NS(=O)(=O)c1ccc(C)cc1
- activity remaining [1]: 120% (inactive)
- remaining activity [2]: 95.4% (inactive)

Compound: O=C1c2c(O)ccc(O)c2C(=O)c2c(NCCNCCO)ccc(NCCNCCO)c21
- activity remaining [1]: 107% (inactive)
- remaining activity [2]: 110% (inactive)

Compound: O=C(O)CCCCCCCC(=O)O
- activity remaining [1]: 120% (inactive)
- remaining activity [2]: 93.4% (inactive)

Compound: CC(N=C(NC#N)Nc1ccncc1)C(C)(C)C (stereo unspecified)
- activity remaining [1]: 105% (inactive)
- remaining activity [2]: 92.7% (inactive)

Compound: CC1=C(CC(=O)O)c2cc(F)ccc2/C1=C\c1ccc(S(C)=O)cc1 (stereo unspecified)
- activity remaining [1]: 90% (inactive)
- remaining activity [2]: 119% (inactive)

Compound: CNC(=O)Oc1ccc2c(c1)[C@]1(C)CCN(C)[C@@H]1N2C
- activity remaining [1]: 116% (inactive)
- remaining activity [2]: 110% (inactive)

Compound: O=C1N=C(O)CN1/N=C/c1ccc(-c2ccc([N+](=O)[O-])cc2)o1
- activity remaining [1]: 118% (inactive)
- remaining activity [2]: 100% (inactive)

Compound: NC(N)=NC(N)=Nc1ccccc1
- activity remaining [1]: 123% (inactive)
- remaining activity [2]: 101% (inactive)

Compound: CC(COc1ccccc1)N(CCCl)Cc1ccccc1 (stereo unspecified)
- activity remaining [1]: 107% (inactive)
- remaining activity [2]: 109% (inactive)

Compound: N=c1nc(N2CCCCC2)cc(N)n1O
- activity remaining [1]: 110% (inactive)
- remaining activity [2]: 118% (inactive)

Compound: Clc1ccccc1C(c1ccccc1)(c1ccccc1)n1ccnc1
- activity remaining [1]: 113% (inactive)
- remaining activity [2]: 117% (inactive)

Compound: CCC1(C)CC(=O)NC1=O (stereo unspecified)
- activity remaining [1]: 123% (inactive)
- remaining activity [2]: 85.2% (inactive)

Compound: O=C(/C=C/c1ccc(O)c(O)c1)OCCc1ccccc1
- activity remaining [1]: 78.8% (inactive)
- remaining activity [2]: 105% (inactive)

Compound: Nc1ncn([C@@H]2O[C@H](CO)[C@@H](O)[C@H]2O)c(=O)n1
- activity remaining [1]: 104% (inactive)
- remaining activity [2]: 112% (inactive)

Compound: CN(C)CCCN1c2ccccc2Sc2ccccc21
- activity remaining [1]: 109% (inactive)
- remaining activity [2]: 95% (inactive)

Compound: Oc1ccc(/C=C/c2cc(O)cc(O)c2)cc1
- activity remaining [1]: 110% (inactive)
- remaining activity [2]: 75.6% (inactive)

Compound: CC(C)C(=O)Nc1ccc([N+](=O)[O-])c(C(F)(F)F)c1
- activity remaining [1]: 115% (inactive)
- remaining activity [2]: 97.1% (inactive)

Compound: CN1CCC[C@@H]1CCO[C@](C)(c1ccccc1)c1ccc(Cl)cc1
- activity remaining [1]: 99.3% (inactive)
- remaining activity [2]: 109% (inactive)

Compound: O=[N+]([O-])c1cccc2cn[nH]c12
- activity remaining [1]: 102% (inactive)
- remaining activity [2]: 114% (inactive)

Compound: CC(C)NCC(O)COc1cccc2[nH]ccc12 (stereo unspecified)
- activity remaining [1]: 103% (inactive)
- remaining activity [2]: 116% (inactive)

Compound: Cc1cc(N)c2ccccc2[n+]1CCCCCCCCCC[n+]1c(C)cc(N)c2ccccc21
- activity remaining [1]: 82.6% (inactive)
- remaining activity [2]: 105% (inactive)

Compound: CC(=O)OCC1=C(C(=O)O)N2C(=O)[C@@H](NC(=O)CSc3ccncc3)[C@H]2SC1
- activity remaining [1]: 109% (inactive)
- remaining activity [2]: 113% (inactive)

Compound: CNC[C@H](O)c1cccc(O)c1
- activity remaining [1]: 103% (inactive)
- remaining activity [2]: 112% (inactive)

Compound: C[C@H](CS)C(=O)N1CCC[C@H]1C(=O)O
- activity remaining [1]: 99.1% (inactive)
- remaining activity [2]: 99.3% (inactive)

Compound: NCCc1cnc[nH]1
- activity remaining [1]: 112% (inactive)
- remaining activity [2]: 112% (inactive)

Compound: CCSC(=N)N
- activity remaining [1]: 103% (inactive)
- remaining activity [2]: 93.6% (inactive)

Compound: Cc1ccc(Cl)c(Nc2ccccc2C(=O)O)c1Cl
- activity remaining [1]: 93.4% (inactive)
- remaining activity [2]: 128% (inactive)

Compound: O=c1c(O)c(-c2ccc(O)cc2O)oc2cc(O)cc(O)c12
- activity remaining [1]: 96.8% (inactive)
- remaining activity [2]: 122% (inactive)

Compound: NNc1nncc2ccccc12
- activity remaining [1]: 102% (inactive)
- remaining activity [2]: 101% (inactive)

Compound: CC12CC3CC(C)(C1)CC(N)(C3)C2
- activity remaining [1]: 108% (inactive)
- remaining activity [2]: 92.7% (inactive)

Compound: CCC1(c2ccccc2)C(=O)NCNC1=O
- activity remaining [1]: 125% (inactive)
- remaining activity [2]: 75.1% (inactive)

Compound: C[N+]1(C)C2CC(OC(=O)[C@@H](CO)c3ccccc3)CC1C1OC12 (stereo partly specified)
- activity remaining [1]: 102% (inactive)
- fold change ([3]; stronger effect = lower value): 0.839 (inactive)
- fold change ([3]; measured here: relative caspase fold change +Dox/-Dox): 1.06
- cell count ([3]; measured here: total cells with miR-34 induction, stronger effect = lower value): 10100
- cell count ([3]; measured here: total cells without miR-34 induction): 12100

Compound: COC(=O)C1=C(C)NC(C)=C(C(=O)OCCN(C)Cc2ccccc2)C1c1cccc([N+](=O)[O-])c1 (stereo unspecified)
- activity remaining [1]: 107% (inactive)
- remaining activity [2]: 109% (inactive)

Compound: C[N+]1(CCCCC[N+]2(C)CCCC2)CCCC1
- activity remaining [1]: 89.1% (inactive)
- remaining activity [2]: 119% (inactive)

Compound: Cc1ccc(N(CC2=NCCN2)c2cccc(O)c2)cc1
- activity remaining [1]: 117% (inactive)
- remaining activity [2]: 92.9% (inactive)

Compound: N=C(N)c1ccc(OCCCCCOc2ccc(C(=N)N)cc2)cc1
- activity remaining [1]: 98.2% (inactive)
- remaining activity [2]: 122% (inactive)

Compound: O=C(CCc1ccc(O)cc1)c1c(O)cc(O)cc1O
- activity remaining [1]: 105% (inactive)
- remaining activity [2]: 79.2% (inactive)

Compound: O=C(c1ccc(F)cc1)C1CCN(CCn2c(=O)[nH]c3ccccc3c2=O)CC1
- activity remaining [1]: 120% (inactive)
- remaining activity [2]: 73.1% (inactive)
